Hits are enriched below; roughly 19% of the tested compounds scored in any of these assays.
HT1080-NT tox = kills 2HG-producing HT-1080-NT fibrosarcoma cells; HT-1080-NT fibrosarcoma viability, CellTiter-Glo ATP luminescence, 48 h; Potency, µM (series often up to 46.1 µM), most hits filed as cytotoxic; 1.6% of 360,000 active;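 further: NT is the 2HG producing partner of a matched IDH1 knockdown line; nearly all actives have a fitted effect of over 55% in size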
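Compounds were tested in concentration-response format on HT-1080-NT cells for 48 hours at 37 degrees C. Cell viability came from CellTiter-Glo luminescence; curves were classified by r2, response magnitude and activity.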
IL1B secr inh = blocks inflammasome-driven IL-1 beta release. THP-1 LPS/ATP IL-1B secretion, AlphaLISA, 16 h; stronger effect = lower value. activity change, % at 57.5 µM. 4.7% of 360,000 active; in the data active means activity change below about -50%; inconclusive means mostly about -30% to -49%
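Secreted IL-1B measured by AlphaLISA bead assay after 16 h compound exposure of THP-1 cells; compounds (final up to 57.5 uM) added 1 h before LPS (250 ng/mL) and ATP (1.25 mM) stimulation; lower signal means less secretion.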
HT1080 IDH1KD tx = toxicity to HT-1080 IDH1 knockdown cells (counter line) | 2% of 360,000 active | HT-1080 IDH1 knockdown viability, ATP luminescence, 48 h | Potency, µM (titrated, usually from 46.1 µM), usual class: cytotoxic
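Viability of IDH1-knockdown HT-1080 fibrosarcoma cells was assessed by CellTiter-Glo after 48 h at 37 °C with titrated compound; concentration-effect curves were classified by fit quality and response size.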
DT40 TDP1 CPT = growth inhibition of DT40 Tdp1-/-;hTDP1 cells with camptothecin (screen for TDP1 inhibitors). chicken DT40 Tdp1-/-;hTDP1 cells + 20 nM CPT, ATP luminescence, 48 h. Potency, µM (highest dose often 46.2 µM), hits mostly inhibitors. 12% of 420,000 active; further: nearly all actives have a fitted effect of over 55% in size
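Chicken DT40 Tdp1-/- cells complemented with human TDP1, 400 cells/well, exposed to compounds plus 20 nM camptothecin for at least 48 h at 37 C; viability read as ATP content by CellTiter-Glo luminescence.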
TDP1 cell noCPT = qHTS for Inhibitors of human tyrosyl-DNA phosphodiesterase 1 (TDP1): qHTS in cells in absence of CPT; DT40 Tdp1-/- hTDP1 cells, no CPT, ATP luminescence, 48 h; Potency, µM (doses to about 46.2 µM), actives largely listed as inhibitors; 15% of 420,000 active; AID 686978, 2013; further: nearly all actives have a fitted effect of over 55% in size
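Cells were dispensed at 400 per well, compounds added by pin tool, plates incubated ≥48 hr at 37 °C, then CellTiter-Glo added for 30 min at room temperature before luminescence reading. Line: DT40 Tdp1-/- complemented with hTDP1; camptothecin omitted.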
Large screens that a line does not name were inactive. Unless noted, the call rests on the fitted dose curve; in most records, active means well fitted curve in the direction sought with a large enough effect; inconclusive means small, poorly fitted or top-dose-only effect, or another doubt; inactive means no such curve, though single readings can be large; an effect the other way counts as inactive or inconclusive.

O=c1c2cnn(-c3ccccc3)c2ncn1CCc1ccccc1	TDP1 cell noCPT inconclusive
N#Cc1ccc(-c2nc3ccc(Cl)cn3c2Cc2ccccc2)cc1	DT40 TDP1 CPT 21µM, TDP1 cell noCPT inconclusive
CC(C)(C)c1ccc(C(=O)N2CCC2(C)C(=O)Nc2ccc3[nH]ncc3c2)cc1 (stereo unspecified)	HT1080 IDH1KD tx inconclusive, DT40 TDP1 CPT 21µM, TDP1 cell noCPT 15µM
CN1CCN(c2ccc(NC(=S)NC(=O)c3cccc4c(Br)cccc34)cc2)CC1	DT40 TDP1 CPT 20.6µM, TDP1 cell noCPT 18.4µM
CC(Sc1nc(N)cc(N)n1)C(=O)NCCC1=CCCCC1 (stereo unspecified)	none
COc1cc2c(cc1OC)C(C)N(C(=S)NC(=O)c1ccccc1)CC2 (stereo unspecified)	DT40 TDP1 CPT inconclusive, TDP1 cell noCPT 21µM
Clc1cccc(N2CCN(c3nc4ccccc4c4nc(-c5ccccc5)nn34)CC2)c1	none (no result: HT1080-NT tox, IL1B secr inh, HT1080 IDH1KD tx)
CC(=O)NC(c1ccc(F)c(F)c1)c1nc(-c2ccc3c(c2)OCO3)cs1 (stereo unspecified)	DT40 TDP1 CPT inconclusive, TDP1 cell noCPT inconclusive
CC(=O)Nc1ccc(Nc2nnc(-c3ccc(O)cc3)c3ccccc23)cc1	none
O=C(NCc1cccc(Cl)c1)c1cc(COc2ccc3ncccc3c2)on1	IL1B secr inh inconclusive, DT40 TDP1 CPT 16µM, TDP1 cell noCPT 21µM
COC(=O)[C@@]1(Cc2ccc(F)cc2)[C@H]2c3cc(C(=O)N(C)C)n(Cc4cc(C)n(C)n4)c3C[C@H]2CN1C(=O)c1ccccc1	DT40 TDP1 CPT inconclusive, TDP1 cell noCPT inconclusive
CCOC(=O)c1c(C)n(-c2ccccc2)c2ccc(O)c(CN(C)C)c12	HT1080-NT tox inconclusive, HT1080 IDH1KD tx inconclusive, DT40 TDP1 CPT 12µM, TDP1 cell noCPT 15µM (no result: IL1B secr inh)
CC(NC(=O)C12CC3CC(CC(O)(C3)C1)C2)c1ccccc1 (stereo unspecified)	none
COC(=O)c1c(S(C)(=O)=O)nc(-c2ccccc2)[nH]c1=O	none
CC1CCCCC1NC(=O)c1cc2c(=O)n3ccccc3nc2n1C (stereo unspecified)	DT40 TDP1 CPT 23µM, TDP1 cell noCPT 16µM
FC(F)(F)c1ccc(CN2C[C@@H]3C(c4ccc(C(F)(F)F)cc4)C4(c5cccnc5)CC3(C4)[C@H]2c2ccccc2)cc1 (stereo partly specified)	DT40 TDP1 CPT 15µM, TDP1 cell noCPT 15µM
CCN(C(=O)Cn1c(=O)n(CC2CCC(C(=O)NC)CC2)c(=O)c2sccc21)c1ccccc1 (stereo unspecified)	none (no result: HT1080-NT tox, IL1B secr inh, HT1080 IDH1KD tx)
Cc1ccc(C(O)CCc2ccc(N)cc2)cc1 (stereo unspecified)	none
CCOC(=O)c1c(NC(=O)CN2CCOCC2)sc(C(=O)NC)c1C	none
CCOc1ccc(Br)cc1C(=O)N/N=C/c1ccccn1	DT40 TDP1 CPT inconclusive, TDP1 cell noCPT inconclusive
Cc1ccc(-c2nc(N/N=C/c3ccncc3)c3ccccc3n2)cc1	HT1080-NT tox 11µM, HT1080 IDH1KD tx 10µM, DT40 TDP1 CPT 21µM, TDP1 cell noCPT 18µM
FC(F)(F)c1cccc(Cc2noc(CN3CCC(c4ccncc4)CC3)n2)c1	DT40 TDP1 CPT 5.8µM, TDP1 cell noCPT 7.3µM
CCCCN(CCCC)c1nc(-c2ccncc2)nc2ccccc12	DT40 TDP1 CPT inconclusive, TDP1 cell noCPT 23µM
Nc1nc2nc(-c3ccccc3)cc(C(F)(F)F)c2s1	IL1B secr inh -72.8, HT1080 IDH1KD tx inconclusive, DT40 TDP1 CPT inconclusive, TDP1 cell noCPT inconclusive
c1ccc(-n2cnnn2)cc1	none (no result: HT1080-NT tox, IL1B secr inh, HT1080 IDH1KD tx)
Cc1oc2cc3oc(=O)c(CCC(=O)NCCc4ccccc4F)c(C)c3cc2c1C	DT40 TDP1 CPT 23µM, TDP1 cell noCPT 23µM (no result: HT1080-NT tox, IL1B secr inh, HT1080 IDH1KD tx)
COc1ccc([C@H]2CC(=O)C=C(c3ccc4ccn(C)c4c3)C2)cc1	HT1080-NT tox inconclusive, IL1B secr inh inconclusive, HT1080 IDH1KD tx inconclusive, DT40 TDP1 CPT inconclusive, TDP1 cell noCPT 18µM
O=C(NCc1ccccn1)C1CCCN(S(=O)(=O)c2cc(Cl)ccc2Cl)C1 (stereo unspecified)	HT1080-NT tox 5.8µM, IL1B secr inh -104, HT1080 IDH1KD tx 5.8µM, DT40 TDP1 CPT 9.2µM, TDP1 cell noCPT 8.2µM
COc1ccc(NC(=O)Cn2nnc(C(=O)NCCc3ccccc3)c2N)c(OC)c1	HT1080-NT tox inconclusive
COc1cccc(-n2nnnc2SCC(=O)Nc2ccc3c(c2)OCCO3)c1	HT1080-NT tox 14µM, HT1080 IDH1KD tx inconclusive
CCn1nc(CC(=O)O)c2ccccc2c1=O	none
COc1cccc(NC(=O)CSC2=Nc3ccccc3N=C(c3ccc(F)cc3)C2)c1	DT40 TDP1 CPT 18µM, TDP1 cell noCPT inconclusive (no result: HT1080-NT tox, IL1B secr inh, HT1080 IDH1KD tx)
COc1ccc2c(=O)c3c(=O)n(-c4ccccc4)c(-c4ccc(C)cc4)nc3oc2c1	TDP1 cell noCPT 18µM
O=C(Cc1ccc(F)cc1)N/N=C/c1ccccn1	none
Cc1csc2nc(O)c(C(=O)NC3CCCCC3C)c(=O)n12 (stereo unspecified)	DT40 TDP1 CPT inconclusive, TDP1 cell noCPT 18µM
CCn1c(CNC(=O)c2ccccc2F)nnc1SCC(=O)NC1CCCCC1C (stereo unspecified)	none
CCOC(=O)C1CCN(C(=O)CSC2=NCCS2)CC1	none
CCN(C[C@H]1N[C@@](CC)(C(=O)OC)[C@H]2C(=O)N(Cc3ccccc3)C(=O)[C@@H]12)S(=O)(=O)c1ccc(F)cc1	DT40 TDP1 CPT inconclusive, TDP1 cell noCPT 20.6µM
NNC(=O)c1cccc(COc2ccc(Br)cc2)c1	DT40 TDP1 CPT 21µM, TDP1 cell noCPT inconclusive
CCCNC(=O)C1CCN(c2ccc(S(=O)(=O)N3CCOCC3)cc2Cl)CC1	DT40 TDP1 CPT 15µM
Cc1sc(NC(=O)CN(CCc2ccccc2)C(=O)C2CC2)c(C(N)=O)c1C	DT40 TDP1 CPT inconclusive, TDP1 cell noCPT inconclusive
Cc1cccc(-c2nc3ccccc3c(=O)n2NC(=S)N(C)C)c1	DT40 TDP1 CPT 9.2µM, TDP1 cell noCPT 8.2µM
CCCCC[C@H](C)N1C[C@@H](COCc2ccccc2)Oc2cc(N3CCC[C@H]3C(N)=O)ccc2S1(=O)=O	HT1080-NT tox inconclusive, HT1080 IDH1KD tx inconclusive, DT40 TDP1 CPT inconclusive, TDP1 cell noCPT inconclusive
CC1(C(=O)O)CCCN1C(=O)c1ccc(Cl)cc1Cl (stereo unspecified)	HT1080 IDH1KD tx inconclusive, DT40 TDP1 CPT inconclusive
